Measured values taken from PubChem BioAssay (NCATS).
Inconclusive results are not listed. Active and inactive are the calls of the source. The call rests on the fitted dose curve; in most records, active means well fitted curve in the direction sought with a large enough effect; inconclusive means small, poorly fitted or top-dose-only effect, or another doubt; inactive means no such curve, though single readings can be large; an effect the other way counts as inactive or inconclusive.

Assays:
[1] = qHTS for Inhibitors of Plasmodium falciparum (DD2) proliferation (AID 504314);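 further: parasite DNA measured by SYBR Green fluorescence after red cell lysis; plate controls were DMSO vehicle for no effect and artemisinin wells for full effect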
Summary of the method: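 SYBR Green DNA-fluorescence growth assay: infected RBCs at 0.3% parasitemia, 2.5% hematocrit, 72 h compound exposure, 37C, 5% CO2; overnight lysis with dye at RT; normalized to 0.29 uM artemisinin and vehicle.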

[2] = qHTS for Inhibitors of Plasmodium falciparum (GB4) proliferation (AID 504315); further: nearly all actives have a fitted effect of over 50% in size; further: potency means the concentration at half of the fitted maximal effect
Summary of the method: (§1)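 Parasite growth measured as SYBR Green DNA fluorescence (ex 485, em 535 nm) after overnight lysis following 72 h culture at 37 °C, 0.3% parasitemia, 2.5% hematocrit. Values normalized against DMSO and 0.29 uM artemisinin controls, with plate-stack correction.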

[3] = qHTS for Inhibitors of Plasmodium falciparum (HB3) proliferation (AID 504318);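 further: 0% = DMSO vehicle and -100% = artemisinin control; nearly all actives have a fitted effect of over 60% in size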
Summary of the method: as §1

[4] = qHTS for Inhibitors of Plasmodium falciparum (CP250) proliferation (AID 504320);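 further: plate controls were DMSO vehicle for no effect and 0.29 µM artemisinin control for full effect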
Summary of the method: as §1

[5] = qHTS for Inhibitors of Plasmodium falciparum (7G8) proliferation (AID 504316);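 further: series mostly up to about 6.7 µM; 0% = DMSO vehicle and -100% = 0.29 µM artemisinin full kill; nearly all actives have a fitted effect of over 65% in size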
Summary of the method: as §1

[6] = target: Cytochrome P450 3A4 (Homo sapiens) (UniProt P08684); assay: qHTS Assay for Inhibitors and Substrates of Cytochrome P450 3A4 (AID 884); further: potency means the concentration at half of the fitted maximal effect; nearly all actives have a fitted effect of over 50% in size
Cytochrome P450 3A4 (Homo sapiens), sequence (P08684 whole entry, looked up): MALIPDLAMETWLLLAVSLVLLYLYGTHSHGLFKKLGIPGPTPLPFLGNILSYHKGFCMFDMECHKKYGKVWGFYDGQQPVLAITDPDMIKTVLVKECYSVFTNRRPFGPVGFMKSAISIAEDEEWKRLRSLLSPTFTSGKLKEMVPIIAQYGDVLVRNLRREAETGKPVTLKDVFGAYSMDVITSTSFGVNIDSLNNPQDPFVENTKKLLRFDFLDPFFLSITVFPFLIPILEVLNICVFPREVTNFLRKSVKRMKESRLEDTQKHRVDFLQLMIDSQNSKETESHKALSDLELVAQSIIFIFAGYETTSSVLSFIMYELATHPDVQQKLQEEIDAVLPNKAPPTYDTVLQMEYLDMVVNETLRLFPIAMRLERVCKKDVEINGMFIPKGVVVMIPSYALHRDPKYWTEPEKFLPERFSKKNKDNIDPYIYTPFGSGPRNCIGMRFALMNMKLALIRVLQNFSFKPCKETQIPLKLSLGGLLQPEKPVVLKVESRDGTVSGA
Summary of the method: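 Luminescent readout of luciferin produced by CYP3A4 (20 nM) dealkylation of Luciferin-PPXE, 25 uM (its KM). NADPH-driven reaction ran 60 min at RT after 10 min compound preincubation; data scaled to 57 uM ketoconazole as 100% inhibition.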

[7] = target: Cytochrome P450 3A4 (Homo sapiens) (UniProt P08684); assay: qHTS Assay for Activators of Cytochrome P450 3A4 (AID 885); further: nearly all actives have a fitted effect of over 65% in size
Summary of the method: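 Activators are scored by enhanced luminescence from CYP3A4 conversion of luciferin-PPXE (25uM, equal to KM) to luciferin, after 60 min at RT with an NADPH-regenerating system.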

C=CCN1C(=O)[C@@]2(CC(C)=C[C@@H](COc3ccccc3)O2)c2ccccc21
inactive: Potency [1] | Potency [2] | Potency [3] | Potency [4]

c1ccc(-c2nc(-c3ccccc3)c(NC3CCCCC3)o2)cc1
inactive: Potency [1] | Potency [2] | Potency [5] | Potency [3] | Potency [4]

COc1cccc([C@@H]2Oc3ccc(Br)cc3C(=O)[C@@H]2OC(=O)N[C@H](C)C2CCCCC2)c1
inactive: Potency [1] | Potency [2] | Potency [5] | Potency [3] | Potency [4]

CCCCOC(OCCCC)C(O)CSc1ccc2ccccc2c1 (stereo not drawn)
inactive: Potency [1] | Potency [2] | Potency [5] | Potency [3] | Potency [4]

COC(=O)[C@@H]1[C@@H](c2ccccc2)NC(=O)N(Cc2ccccc2)[C@@H]1C
inactive: Potency [1] | Potency [2] | Potency [5] | Potency [3] | Potency [4]

C=CC(=O)N1C(=O)c2ccccc2S1(=O)=O
inactive: Potency [1] | Potency [2] | Potency [3] | Potency [4]

COC(=O)CC=C[C@@H](C)[C@@H](C=NO[C@H](C)CN1CCCc2nc(C)c(C)cc21)N[S+](=O)([O-])c1ccc(C)cc1
inactive: Potency [1] | Potency [2] | Potency [3] | Potency [4]

C#CCCCON=C1C[C@@H](O)[C@H](O)[C@H]2[C@@H]3C(=O)N(Cc4ccc5c(c4)OCO5)C(=O)[C@@H]3CC[C@@H]12
inactive: Potency [2]

CC(=O)C1=C(C)N(CCC=Cc2ccccc2)C(=O)NC1c1ccccc1 (stereo not drawn)
inactive: Potency [1] | Potency [2] | Potency [3] | Potency [4]

COc1cc(CCN2C(=O)NC(c3ccccc3)C(C(C)=O)=C2C)cc(OC)c1OC (stereo not drawn)
inactive: Potency [1] | Potency [2] | Potency [4]

COc1cc(O)c(C(=O)C=Cc2ccccc2)c(O)c1
inactive: Potency [1] | Potency [2] | Potency [3] | Potency [4]

Cc1cc2c(nc1C)CCCCN2C[C@H](C)ON=C[C@@H](C)[C@H](OCc1ccccc1)C(C)C
inactive: Potency [1] | Potency [2] | Potency [3] | Potency [4]

COC(=O)C1=C(C)N(Cc2ccccc2)C(=NCc2ccccc2)NC1c1ccccc1 (stereo not drawn)
inactive: Potency [1] | Potency [3] | Potency [4]

COC(=O)[C@@H]1CC[C@H](C)[C@@H](c2ccc(C)cc2)N1C(=O)c1ccc(C=NOC[C@@H](O)COCc2ccco2)cc1
inactive: Potency [2]

C=C(Nc1ccc(OC)cc1)C(=O)OC
inactive: Potency [1] | Potency [5] | Potency [3]

CCOC(=O)CN1C(=O)C2(CC(C)=C[C@@H](C)O2)c2c(Br)cccc21 (stereo partly drawn)
inactive: Potency [1] | Potency [5] | Potency [3] | Potency [4]

COC1=C[C@H](C(=O)NCCNC(C)=O)[C@@]2(C)Cc3ccccc3[C@@H]2CC1=O
inactive: Potency [1] | Potency [5] | Potency [3] | Potency [4]

COC(=O)c1c(C(=O)OC)c2c3cc(OC)c(OC)cc3ccn2c1C(=O)OC
inactive: Potency [1] | Potency [5] | Potency [3] | Potency [4]

CC(=CC[Si](C)(C)C)CCC=O
inactive: Potency [1] | Potency [2] | Potency [4]

COc1ccc(-c2cnnc(CCCn3ccnc3-c3ccccc3)n2)cc1
active: Potency [6] 6.31 µM
inactive: activity change, positive = activation [7] -71.9% [at 11.4 µM] | Potency [1] | Potency [2]

CC(CCN1CCCc2nc(C)c(C)cc21)=NO[C@@H](C)c1cc(-c2c(C)cc(C)cc2C)no1
inactive: Potency [1] | Potency [2] | Potency [3] | Potency [4]

CCCCC1=CC2=C(c3ccco3)C(=O)C(C)(OC(=O)c3ccc(OC)cc3)C(=O)C2=CN1Cc1ccc2c(c1)OCO2 (stereo not drawn)
inactive: activity, negative = inhibition [1] 4.29% [at 1.12 µM] | Potency [2] | Potency [4]

COC(=O)C1(C(=O)OC)C[C@@H]2CON=C2[C@@H]1c1ccccc1
inactive: Potency [1] | Potency [2] | Potency [3] | Potency [4]

CC(=O)OC[C@H]1O[C@H](CC=NO[C@H](C)c2cn([C@@H]3COC[C@@H]3O)nn2)C=C[C@@H]1OC(C)=O
inactive: Potency [1] | Potency [2] | Potency [3] | Potency [4]

CCOC(=O)CN1C(=O)N[C@@H](CCc2ccccc2)[C@H](C(=O)OC)[C@H]1C
inactive: Potency [1] | Potency [5] | Potency [3] | Potency [4]

CC=C[C@@H]1Oc2ccc(OC)cc2N2C(=O)[C@H](C)[C@@H](OCOC)[C@H]12
inactive: Potency [1] | Potency [3] | Potency [4]

COC(=O)C1=C(C)N(Cc2ccccc2)C(=NCC2CC2)NC1c1ccccc1 (stereo not drawn)
active: Potency [2] 1.69 µM

COC1=C[C@H](C(=O)NCc2ccccn2)[C@@]2(C)Cc3ccccc3[C@@H]2CC1=O
inactive: Potency [1] | Potency [5] | Potency [3] | Potency [4]

COc1ccc2c(c1)C(=O)[C@@H](OC(=O)NS(=O)(=O)c1ccc(F)cc1)[C@H](c1ccc(OC)c(Br)c1)O2
inactive: Potency [1] | Potency [5] | Potency [3] | Potency [4]

COc1ccc(C(=O)[C@]2(C)C=C(c3ccc(OC)cc3)[C@H](C)C2)cc1
inactive: Potency [1] | Potency [2] | Potency [3] | Potency [4]

COC(=O)CC=C[C@@H](C)[C@H](NC(=O)OC)c1ccccc1Br
inactive: Potency [1] | Potency [5] | Potency [3] | Potency [4]
